The values below come from PubChem BioAssay AID686978 (National Center for Advancing Translational Sciences (NCATS), 2013).

Each structure is given as a SMILES string. In all, about 420,000 compounds went through this assay and about 64,000 (15%) were called active. Roughly 27% stayed inconclusive and do not appear here. The list is a sample of the results. A number with no mark means an inactive call. The call rests on the fitted dose curve; in most records, active means well fitted inhibition curve with a large enough effect; inconclusive means small, poorly fitted or top-dose-only effect; inactive means flat fitted curve, though single readings scatter.
On the % scale 0 is the no-effect control and ±100 the full control effect; potency means the concentration at half of the fitted maximal effect.

This assay in a line: qHTS for Inhibitors of human tyrosyl-DNA phosphodiesterase 1 (TDP1): qHTS in cells in absence of CPT. Further: nearly all actives have a fitted effect of over 55% in size. The settings on record: DT40 Tdp1-/- hTDP1 cells, no CPT, ATP luminescence, 48 h; activity change, negative = growth inhibition: at 46.2 µM (top of the series). The gist of the method: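 Chicken DT40 Tdp1-/- cells stably complemented with human TDP1 were seeded at 400 cells/well with DMSO in place of 20 nM camptothecin. After compound pinning, cells grew at least 48 hr at 37 °C; viability read by CellTiter-Glo luminescence.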
In general terms: In qHTS, concentration-response curves come from the screen itself.
For the compound `O=C(NCc1ccccc1Cl)C(=O)NCC1CCCN1S(=O)(=O)c1cccs1` (centres undefined), the “activity change, negative = growth inhibition” value is -22.4%.

As to `Cc1c(NS(=O)(=O)c2ccc(Cl)cc2)c(=O)n(-c2ccccc2)n1C`, the “activity change, negative = growth inhibition” value was -6.89%. Consider `O=C(CC1(O)C(=O)N(CN2CCOCC2)c2ccccc21)c1ccccc1` (centres undefined), for which the “activity change, negative = growth inhibition” value was -27.9%. For the compound `O=C(c1cn(CC2CCCN(Cc3cc4ccccc4s3)C2)nn1)N1CCCC1` (centres undefined), the “activity change, negative = growth inhibition” value is -9.65%. Consider `CCN1/C(=C\c2ccc3ccccc3[n+]2CC)Sc2cc(C)ccc21`, for which the Potency is 0.184 µM (active). On to `O=C(Cc1ccc(S(=O)(=O)N2CCOCC2)s1)NCCOc1ccccc1F`, for which the “activity change, negative = growth inhibition” value is -16.1%. On to `CCCCCn1c(CCCNC(=O)c2ccccc2OC)nc2ccccc21`, for which the Potency is 18.4 µM (active). Consider `O=C(COc1ccc([N+](=O)[O-])cc1)Nc1cccc(C(=O)Nc2ccccc2C(=O)O)c1`, for which the “activity change, negative = growth inhibition” value was 10.7%. In the case of `c1csc(-c2nnc(COc3ncnc4sccc34)o2)c1`, the “activity change, negative = growth inhibition” value is -2.27%. Consider `CCCCN1CC(C)(C)[C@H](CC(=O)Nc2ccc(Br)cc2)C1=O`, for which the Potency is 16.4 µM (active). On to `COc1ccc2c(CC(=O)N3CCc4cc(OC)c(OC)cc4C3)coc2c1`, for which the “activity change, negative = growth inhibition” value is -3.86%.

As to `Cc1ccc(C(=O)Nc2ccccc2C(=O)NC2CCCCC2)cc1S(=O)(=O)N1CCOCC1`, the Potency is 18.4 µM (active).

For `O=C(Nc1ccc(NC(=O)c2ccc3c(c2)OCO3)cc1)c1cccc(Cl)c1`, the “activity change, negative = growth inhibition” value was 4.72%. Turning to `C[C@@H](NC(=O)c1nc[nH]c1C(=O)N1CCN(C(=O)OC(C)(C)C)CC1)c1ccccc1`, the “activity change, negative = growth inhibition” value is -23.7%. With `O=[N+]([O-])c1ccc(O)c(/C=N/Nc2ccccc2[N+](=O)[O-])c1`, the Potency was 18.4 µM (active). As for `COc1ccc(OC)c(C(=O)c2ccc(C(=O)O)cc2)c1`, the “activity change, negative = growth inhibition” value was -7.17%. Regarding `O=C(Nc1cccc(NC(=O)c2ccccc2[N+](=O)[O-])c1)c1ccccc1Cl`, the “activity change, negative = growth inhibition” value was -14.8%. As for `CSc1ncc(C(=O)NCc2ccccc2Cl)c(C(F)(F)F)n1`, the “activity change, negative = growth inhibition” value is -28.9%.

In the case of `CCc1ccc(NC(=O)Cn2nc(C)c([N+](=O)[O-])c2C)cc1`, the “activity change, negative = growth inhibition” value was -5.71%. For `CCOc1ccc(CN2CCN(Cc3c[nH]c4ccccc34)CC2)cc1`, the Potency was 5.8 µM (active). Take `COc1cccc(CC2(CO)CCCN(Cc3nc(-c4cccs4)oc3C)C2)c1` (centres undefined): the Potency was 20.6 µM (active). As for `Cc1cc(/C=C2\SC(=O)N(C)C2=O)c(C)n1-c1cccc(C(=O)O)c1`, the “activity change, negative = growth inhibition” value is 8.74%. Take `Oc1ccc(-c2csc(Nc3cccnc3)n2)cc1`: the Potency is 29.1 µM (active). Consider `Cc1c(NC(=O)Nc2ccc(F)c(Cl)c2)c(=O)n(-c2ccccc2)n1C`, for which the “activity change, negative = growth inhibition” value was -1.88%. `CCOC(=O)c1cc2cc(OC)ccc2n1C1CCN(C)CC1`: the Potency was 18.4 µM (active). For the compound `COc1ccccc1-c1ccnc(-n2ncc(C(=O)NCCCN3CCOCC3)c2C)n1`, the “activity change, negative = growth inhibition” value is -3.07%. For `NCC(=O)c1cccc2ccc[n+]([O-])c12`, the “activity change, negative = growth inhibition” value was -0.678%. Same read-out and setting: in the case of `C/C(Nc1ccc2oc(=O)ccc2c1)=C1/C(=O)CC2[C@@H]1C2(C)C` (some centres undefined) it was -12.6% [at 9.04 µM]; in that of `COc1ccc(NC(=O)CCCc2nnc3n(CCC(C)C)c(=O)c4sccc4n23)c(OC)c1`, -34.1%; in that of `CC(C)NS(=O)(=O)c1ccc(OCC(=O)Nc2ccc3c(c2)OCCO3)cc1`, -0.099%. Regarding `O=C(O)CCSc1nnc(-c2ccccc2)n1-c1ccccc1`, the “activity change, negative = growth inhibition” value is -12.5%. For `COc1ccc(C(=O)NCc2cn3ccccc3n2)cc1`, the “activity change, negative = growth inhibition” value is 3.12%. `CCCN(CCC)S(=O)(=O)c1ccc(C(=O)N2CC3CCC(CC3)C2)cc1`: the Potency was 23.1 µM (active). As for `COc1cccc(OC)c1C(=O)N1CCN(Cc2ccccc2F)CC1`, the “activity change, negative = growth inhibition” value is -18.9%. Same read-out and setting: the value for `C=CCc1cccc2cc(C(=O)NC3CCCC3)c(=O)oc12` was -8.04%.

As to `CC1CN(C(=S)Nc2ccc(S(N)(=O)=O)cc2)CC(C)O1` (centres undefined), the “activity change, negative = growth inhibition” value was 11%. For the compound `O=C(NCc1ccccn1)[C@@H]1CCCN1C(=O)[C@@H]1CCCN1C(=O)c1ccccc1`, the “activity change, negative = growth inhibition” value was -6.12%. `O=C1OCC2=C1C(c1ccc(Cl)cc1)c1cc3c(cc1O2)OCO3` (centres undefined): the Potency is 16.4 µM (active). With `Cc1cccc(OCCSc2nc3ccc(NC(=O)COc4ccccc4C)cc3s2)c1`, the “activity change, negative = growth inhibition” value was -16.9%. As to `CC(=O)c1ccc(S(=O)(=O)N2CCC3(CC2)OCCO3)cc1`, the “activity change, negative = growth inhibition” value is -24.6%. Turning to `CC(=O)N1N=C(c2ccccc2)OC1c1cccnc1` (centres undefined), the “activity change, negative = growth inhibition” value was -18.3%. In the case of `CCOc1ccc(NC(=O)CC2C(=O)N(c3cccc(OC)c3)C(=O)N2C2CCCCC2)cc1` (centres undefined), the “activity change, negative = growth inhibition” value was -25.8%. As to `Cc1ccc(Cn2ccc(NC(=O)C3C4CCC(C4)C3C(=O)O)n2)cc1` (centres undefined), the “activity change, negative = growth inhibition” value is -23.8%. Consider `Cc1ccc(-c2csc(NC(=O)Cc3cccs3)n2)cc1C`, for which the “activity change, negative = growth inhibition” value was -1.64%. For `COc1ccc(CCNC(=O)COC(=O)c2cnc(Cl)c(Cl)c2)cc1`, the “activity change, negative = growth inhibition” value is 1.66%. With `CC(C)c1nnc(NC(=O)CCC(=O)N2CCN(c3cccc(Cl)c3)CC2)s1`, the “activity change, negative = growth inhibition” value was -22.7%. The same measure, in the same setting: in the case of `COc1ccc(C2CC(=O)NC(=O)C2)cc1` it was -0.287%; in that of `CC(=O)Nc1ccc(N2C(=O)C3C4CC(=O)C(c5ccccc54)C3C2=O)cc1` (centres undefined), -3.56%; in that of `CC(C)C(c1nnnn1CCc1ccccc1)N1CCN(C(=O)c2ccco2)CC1` (centres undefined), -16%. Turning to `O=C(O)CC(Cc1ccccc1)C(=O)Nc1ccc([N+](=O)[O-])cc1` (centres undefined), the “activity change, negative = growth inhibition” value is -13.4%.

As for `Cc1ccc(-n2c(Cc3cccs3)nnc2SCC(=O)OC(C)C)cc1`, the “activity change, negative = growth inhibition” value was -9.24%. Turning to `CC(=O)Nc1ccc(Nc2ncnc3c2nnn3Cc2ccccc2Cl)cc1`, the “activity change, negative = growth inhibition” value is -17.5%.

With `CCN(CC)S(=O)(=O)c1ccc(Cl)c(C(=O)NC(C)C(c2cccs2)N2CCCC2)c1` (centres undefined), the Potency is 14.6 µM (active). With `Cc1n[nH]c(=O)c2c(NC(=O)CSc3cc(Cl)ccc3Cl)oc(C)c12`, the “activity change, negative = growth inhibition” value is 7.52%.
